Results: PubChem BioAssay (NCATS)
Records with an inconclusive call do not appear. Where a call stands in place of a potency, no number is given. The source made the active and inactive calls. Calls come from the whole dose curve; as a rule, active = well fitted cell-killing curve with a large enough effect; inconclusive = small, poorly fitted or top-dose-only effect; inactive = flat fitted curve, though single readings scatter.

Experiment: Cell Viability - LYMP2-023 (AID 975);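 note: cellular ATP measured by luciferase luminescence as viability proxy; cells exposed to compound for 24 hours at 37 °C; nearly all actives have a fitted effect of over 55% in size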
Conditions: LYMP2-023 lymphoblastoid cell viability; series mostly up to 92.2 µM
In short: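 LYMP2-023 human lymphoblastoid cells, 2500/well, preincubated 5 hr at 37 C, then compound-treated 24 hr at 37 C in complete medium. CellTiter-Glo luminescence (ATP) after 30 min at room temperature; AC50 from Hill-equation fits; tetraoctylammonium bromide positive control.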

| Structure (SMILES) | Potency |
| --- | --- |
| ClCCCl | inactive |
| CCC(O)OC(O)CC (stereo not given) | inactive |
| CCCCCCCCO | inactive |
| CCO | inactive |
| O=NO | inactive |
| OCCNCCO | inactive |
| CCC(C)c1ccccc1O (stereo not given) | inactive |
| CN(C)C=O | inactive |
| Cc1ccc(N)c([N+](=O)[O-])c1 | inactive |

Experiment: Cell Viability - LYMP2-025 (AID 976); note: potency is the fitted concentration of half-maximal effect
Conditions: LYMP2-025 lymphoblastoid cell viability; series mostly up to 92.2 µM
In short: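 Human lymphoblastoid LYMP2-025 cells, 2500/well, exposed 24 h at 37 C in complete medium in 1536-well qHTS. Viability as cellular ATP by CellTiter-Glo luminescence; AC50 from Hill fits of concentration-response data.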

| Structure (SMILES) | Potency |
| --- | --- |
| CCCN(CCC)C(=O)SCC | inactive |
| COc1ccc2nc(N)sc2c1 | inactive |
| ClCCCl | inactive |
| CCC(O)OC(O)CC (stereo not given) | inactive |
| C=Cc1ccccc1Cl | inactive |
| c1ccc2c(c1)c1cccc3ccc4cccc2c4c31 | inactive |
| Cc1cccc([N+](=O)[O-])c1C | inactive |
| CCCCCCCCO | inactive |
| CC(C)=CCCC(C)CCO (stereo not given) | inactive |
| O=[N+]([O-])c1cccc(Cl)c1Cl | inactive |
| CCO[Si](CCCN)(OCC)OCC | inactive |
| Clc1cc(Cl)c(Cl)cc1Cl | inactive |
| CCO | inactive |
| C=CC(=O)OCCOCCOCCOCCOC(=O)C=C | 25.1 µM (active) |
| Clc1cc(Cl)c(Cl)c(Cl)c1Cl | inactive |
| CCCCC(CC)CN (stereo not given) | inactive |
| O=NO | inactive |
| c1ccc2c(c1)[nH]c1ccccc12 | inactive |
| OCCNCCO | inactive |
| Nc1ccc(Cl)cc1Cl | inactive |
| CCC(C)c1ccccc1O (stereo not given) | inactive |
| CC1=CC(C)(C)Nc2ccccc21 | inactive |
| CN(C)C=O | inactive |
| Cc1ccc(N)c([N+](=O)[O-])c1 | inactive |
| CCCCOCCO | inactive |
| CC(=O)OC/C=C(\C)CCC=C(C)C | inactive |
